Screening data deposited in PubChem BioAssay by National Center for Advancing Translational Sciences (NCATS).
KB-3-1 tox = kills parental KB-3-1 adenocarcinoma cells; KB-3-1 viability, CellTiter-Glo ATP luminescence, 72 h; Potency, µM (doses to about 46.1 µM), usual class: cytotoxic; 400,000 compounds, 1.4% hits; further: nearly all actives have a fitted effect of over 60% in size
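Cells are dispensed, compounds pinned in, plates held at 37 °C for 72 h, then CellTiter-Glo is added and luminescence read after 10 minutes. Cell line: parental KB-3-1 in phenol-red-free DMEM, 10% FBS.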
TDP1 cell CPT = DT40-hTDP1 cell growth loss with CPT. chicken DT40 Tdp1-/-;hTDP1 cells + 20 nM CPT, ATP luminescence, 48 h. Potency, µM (titrated, usually from 46.2 µM), without a hit: at the highest dose activity change, negative = growth inhibition, hits mostly inhibitors. 420,000 compounds, 12% hits. AID 686979; further: nearly all actives have a fitted effect of over 55% in size
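Chicken DT40 Tdp1-/- cells stably complemented with human TDP1 were seeded at 400 cells/well in medium containing 20 nM camptothecin, exposed to pin-transferred compounds, and grown at 37 °C for at least 48 hr. Viability was read as ATP luminescence.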
DT40 TDP1 no CPT = qHTS for Inhibitors of human tyrosyl-DNA phosphodiesterase 1 (TDP1): qHTS in cells in absence of CPT | DT40 Tdp1-/- hTDP1 cells, no CPT, ATP luminescence, 48 h | Potency, µM (highest dose often 46.2 µM), inactives show at the highest dose activity change, negative = growth inhibition, actives largely listed as inhibitors | 420,000 compounds, 15% hits | AID 686978, 2013; further: nearly all actives have a fitted effect of over 55% in size
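No-CPT arm: Tdp1-/-;hTDP1 DT40 cells (400/well) plus compounds, incubated ≥48 hr at 37 °C. Readout CellTiter-Glo luminescence.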
HT1080 IDH1KD tx = kills HT-1080 cells with IDH1 knockdown | HT-1080 IDH1 knockdown viability, ATP luminescence, 48 h | Potency, µM (titrated, usually from 46.1 µM), for the others: at the top dose activity, negative = toxicity, most hits filed as cytotoxic | 360,000 compounds, 2% hits | AID 686971;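 further: 0% = DMSO wells and -100% = cell-free medium wells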
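Knockdown cells (IDH1KD HT-1080) received compounds 2 h after plating at 750 cells/well and were kept 48 h at 37 °C in 5% FBS RPMI. A CellTiter-Glo luminescence read gave % activity for curve fitting.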
KB-V1 cytotox = KB-V1 MDR subline cytotoxicity. KB-V1 MDR cells viability, CellTiter-Glo, 72 h. Potency, µM (highest dose often 46.1 µM), hits mostly cytotoxic. 400,000 compounds, 3.4% hits; further: nearly all actives have a fitted effect of over 60% in size
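Readout: CellTiter-Glo luminescence, 10 min after addition. Cells: KB-V1 MDR subline, 72 h at 37 degrees C with compound. Analysis: corrected, normalized data fitted to concentration-effect curves.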
HT1080-NT tox = kills 2HG-producing HT-1080-NT fibrosarcoma cells. HT-1080-NT fibrosarcoma viability, CellTiter-Glo ATP luminescence, 48 h. AID 686970. 360,000 compounds, 1.6% hits. Potency, µM (top dose mostly 46.1 µM), inactives show at the highest dose activity, negative = less viability, usual class: cytotoxic;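 further: NT is the 2HG producing partner of a matched IDH1 knockdown line; 0% = DMSO-treated cells and -100% = media-only wells without cells; nearly all actives have a fitted effect of over 55% in size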
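Compounds were tested in concentration-response format on HT-1080-NT cells for 48 hours at 37 degrees C. Cell viability came from CellTiter-Glo luminescence; curves were classified by r2, response magnitude and activity.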
An asterisk follows results filed as active; i = inactive; u = inconclusive; x = not tested or not shown; ! = repeats disagree. Compounds with a hit are over-represented: about 19% of the library has one in this group of screens. The call rests on the fitted dose curve; in most records, active means well fitted curve in the direction sought with a large enough effect; inconclusive means small, poorly fitted or top-dose-only effect, or another doubt; inactive means no such curve, though single readings can be large; an effect the other way counts as inactive or inconclusive. Unless noted, on the % scale 0 is the no-effect control and ±100 the full control effect; potency means the concentration at half of the fitted maximal effect.

SMILES	KB-3-1 tox	TDP1 cell CPT	DT40 TDP1 no CPT	HT1080 IDH1KD tx	KB-V1 cytotox	HT1080-NT tox
O=C(Nc1ncc(Cc2ccccc2Cl)s1)c1ccc(-c2cccc([N+](=O)[O-])c2)o1	i	u	u	-6%	i	-12%
CCC(=O)OC1=C(C(C)=O)N(Cc2ccccc2)S(=O)(=O)c2ccccc21	i	18µM*	u	x	i	x
O=C(Nc1cccc(C(=O)Nc2ccccc2F)c1)c1ccccc1	i	u	23µM*	1%	u	-5%
CC(C)n1c(SCc2ccccc2F)nc2c1c(=O)n(C)c(=O)n2C	i	21µM*	26µM*	-10%	u	-15%
CCOC(=O)c1sc2ccccc2c1S(=O)(=O)N1CCN(c2cccc(C)c2C)CC1	i	u	u	x	i	x
COc1ccccc1C(=O)NCCC(=O)N1CC(C)OC(C)C1 (configuration not stated)	i	-6%	-21%	22%	i	16%
COc1ccc(NC(=O)c2cc(-c3ccc(F)cc3OC)n[nH]2)c(OC)c1	i	16µM*	15µM*	-11%	u	-13%
O=c1c2c(nc3c(-c4ccccc4)c[nH]n13)CCC2	u	u	16µM*	u	u	11µM*
CCCCCNC(=O)CCn1c(=O)[nH]c2ccccc2c1=O	i	u	u	x	i	x
COc1ccc(CNC(=O)CCn2cccn2)cc1	i	-1%	-7%	x	i	x
Cc1ccc(CNC(=O)CN2C(=O)C3(SCC(=O)N3c3ccc(F)c(F)c3)c3ccccc32)cc1 (configuration not stated)	i	-27%	u	x	i	x
O=C1c2ccccc2C(c2nnnn2-c2ccc3c(c2)OCCO3)N1CCc1c[nH]c2ccccc12 (configuration not stated)	i	18µM*	15µM*	u	u	-16%
COc1ccc(S(=O)(=O)N(C)C)cc1NCC(=O)Nc1ccc(Br)c(C)c1	i	u	18µM*	-29%	7.3µM*	-29%
Cc1ccc(NC(=O)c2c(C)oc3ncnc(N4CCCCC4)c23)c(C)c1	x	18µM*	u	x	x	x
O=C(Nc1nnc([C@H]2C[C@H](O)[C@@H](CO)O2)s1)C(c1ccccc1)c1ccccc1	i	-26%	-9%	0%	i	-3%
Cc1ccc(N=C2NC(=O)/C(=C/c3cn(C)c4ccccc34)S2)cc1C	u	18µM*	18µM*	0%	u	-4%
COc1ccc(-c2ccc(=O)n(Cc3c(F)cccc3Cl)n2)cc1	i	15µM*	7.3µM*	-27%	i	-23%
COc1ccc(Nc2cc(C)nc3ncnn23)c(OC)c1	i	-1%	0%	-2%	i	17%
CCc1c(C)nc2ncnn2c1Nc1ccc(C)c(C)c1	i	23µM*	u	-1%	u	-4%
Cc1cc(C)c2nc(C(F)(F)F)c(C#N)c(N)c2c1	u	u	u	5%	u	11%
CCOC(=O)c1c(C)sc(-c2c(-c3ccc(OC)c(F)c3)[nH]c3c2c(=O)[nH]c(=O)n3C)c1O	i	16µM*	16µM*	x	i	x
COc1ccccc1CNC(=O)Cn1c(=O)oc2cc(S(=O)(=O)NCc3ccccc3)ccc21	u	10µM*	18µM*	x	i	x
Cc1cc2nc(SCCOC(=O)Nc3cccc(Cl)c3)nc(C)c2cc1C	i	1%	-10%	-26%	i	0%
CC(C)c1ccccc1NC(=O)CCc1nc2ccccc2s1	i	-27%	u	-2%	18µM*	0%
COc1ccc(C(=O)Nc2cccc(S(=O)(=O)N3CCCC3)c2)cc1S(=O)(=O)N1CCOCC1	i	u	u	0%	i	4%
SMILES	KB-3-1 tox	TDP1 cell CPT	DT40 TDP1 no CPT	HT1080 IDH1KD tx	KB-V1 cytotox	HT1080-NT tox
CCN1C(=O)/C(=C/c2nc3ccccc3c(=O)n2-c2ccc(C)cc2)c2ccccc21	u	23µM*	18µM*	-2%	i	-1%
COc1cc2c(cc1OC)-c1n[nH]c(=S)n1C(C)(C)C2	i	7%	0%	6%	i	1%
CCC1(C)CC(c2nc(-c3ccc(OC)cc3)cs2)CCS1 (configuration not stated)	i	u	u	-3%	i	3%
Cc1ccc(C)c(-c2ccc(=O)n(Cc3ccc(F)cc3Cl)n2)c1	u	18µM*!	u	-23%	i	-13%
O=C(/C=C/c1ccc(Cl)cc1Cl)c1ccc[nH]1	i	u	u	-15%	i	u
Cc1cccc(C(=O)N(Cc2nc(-c3ccc(Cl)cc3)no2)C(C)C)c1	i	u	u	x	i	x
CCOC(=O)C1CCN(c2ncnc3c2oc2ccc(Cl)cc23)CC1	i	u	u	-29%	i	u
COc1ccc(-c2cc(CCCC(=O)NCCc3cc(OC)ccc3OC)no2)cc1	u	u	u	-3%	4.6µM*	0%
Cc1cc(C)c[n+](CC(=O)c2ccc(-c3ccccc3)cc2)c1	u	18µM*	u	-10%	i	-18%
CCN(C(=O)CN1C(=O)c2ccccc2Sc2ccc(C(=O)OC)cc21)c1cccc(C)c1	x	u	23µM*	x	x	x
Cc1cccc(N2CCN(C(=O)Cc3c(C(=O)O)c(C)cn3C)CC2C)c1 (configuration not stated)	i	-1%	7%	x	i	x
Cc1cc(Br)cn2c(Cc3ccsc3)c(-c3ccc(F)cc3)nc12	i	-24%	15µM*	-13%	i	-19%
COc1ccc(C(=O)N(Cc2cc(OC)c(OC)c(OC)c2)C2CCS(=O)(=O)C2)cc1Cl (configuration not stated)	i	-11%	-13%	x	i	x
Cc1nn(C)c(Oc2cccc(C(F)(F)F)c2)c1C=O	i	6%	-21%	15%	i	2%
COc1ccc(-c2nnc(CSc3nc4ccccc4c(=O)n3C)o2)cc1OC	i	15µM*	21µM*	-12%	3.7µM*	2%
Cc1cccc(NC(=S)NC2CC3CCCC(C2)N3CC(C)C)c1 (configuration not stated)	i	u	u	2%	i	0%
CC(C)(C)c1ccc(COn2c(=O)c(-c3ccco3)[n+]([O-])c3ccccc32)cc1	i	-6%	5%	2%	i	8%
